This passage reports Potency and activation results from PubChem BioAssay (Tox21).

A number with no mark means an inactive call. Active and inactive are the calls of the source. Unless noted, calls follow the shape of the dose curve; as a rule, active = well fitted curve in the direction sought with a large enough effect in the repeat runs; inconclusive = weak or mixed curves; inactive = no such curve, though single readings can be large; an effect the other way counts as inactive or inconclusive.

Experiment [1] is described as follows: qHTS assay to identify small molecule antagonists of the glucocorticoid receptor (GR) signaling pathway - cell viability counter screen (AID 720693). Also: nearly all actives have a fitted effect of over 55% in size. Also: potency is read from the fitted curve at half-maximal effect. On the technique in general: In qHTS, concentration-response curves come from the screen itself.
A short description of experiment [2]: qHTS assay for identifying genotoxic compounds that show differential cytotoxicity against isogenic chicken DT40 cell lines with known DNA damage response pathways - wild type cell line (AID 743012). Also: nearly all actives have a fitted effect of over 60% in size. Also: potency is read from the fitted curve at half-maximal effect. An outline of the steps: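 Cytotoxicity in repair-proficient parental chicken DT40 cells serves as the comparator for Rad54/Ku70- and Rev3-deficient lines. Cells were exposed to compounds for 40 h at 37 C/5% CO2, and ATP-based luminescence (CellTiter-Glo) measured viability.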

A short description of experiment [3]: qHTS assay for identifying genotoxic compounds that show differential cytotoxicity against isogenic chicken DT40 cell lines with known DNA damage response pathways - Rev3 mutant cell line (AID 743014). Also: nearly all actives have a fitted effect of over 55% in size. Also: potency is read from the fitted curve at half-maximal effect.
Experiment [4] in a line: qHTS assay for identifying genotoxic compounds that show differential cytotoxicity against isogenic chicken DT40 cell lines with known DNA damage response pathways - Rad54/Ku70 mutant cell line (AID 743015). Also: nearly all actives have a fitted effect of over 60% in size. Also: potency is read from the fitted curve at half-maximal effect.
Experiment [5] is described as follows: qHTS assay to identify small molecule antagonists of the androgen receptor (AR) signaling pathway - cell viability counter screen (AID 743033; also: nearly all actives have a fitted effect of over 45% in size; also: potency is read from the fitted curve at half-maximal effect).
The target of experiment [6] is Androgen receptor (Homo sapiens) (UniProt P10275). The experiment is described as follows: qHTS assay to identify small molecule agonists of the androgen receptor (AR) signaling pathway using the MDA cell line (AID 743040; also: % is scaled to controls: 0 for no effect and ±100 for the full control effect; nearly all actives have a fitted effect of over 20% in size). An outline of the steps:
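Luciferase read-out, ONE-Glo, 30 min RT. Cells: MDA-kb2 AR-luc, MMTV promoter with AR and GR response elements. Compound exposure 16 h, 37C, 0% CO2, after 5 h pre-incubation. qHTS agonist mode.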

Experiment [7] in a line: qHTS assay to identify small molecule antagonists of the androgen receptor (AR) signaling pathway using the MDA cell line - cell viability counter screen (AID 743041; also: nearly all actives have a fitted effect of over 45% in size; also: potency is read from the fitted curve at half-maximal effect). An outline of the steps: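 Cytotoxicity counter screen: MDA-kb2 AR-luc cells, compound + R1881, 16 h, 37C, 0% CO2; CellTiter-Fluor added at 15.5 h, fluorescence read after 30 min.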
Experiment [8] addresses Androgen receptor (Homo sapiens) (UniProt P10275). The experiment is described as follows: qHTS assay to identify small molecule antagonists of the androgen receptor (AR) signaling pathway using the MDA cell line (AID 743042; also: potency is read from the fitted curve at half-maximal effect; nearly all actives have a fitted effect of over 55% in size). The method in brief:
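MDA-kb2 breast carcinoma cells carrying MMTV-luciferase (AR/GR responsive) were co-treated with compounds and the agonist R1881 for 16 h at 37C. Inhibition read as ONE-Glo luminescence; CellTiter-Fluor fluorescence measured in parallel for cytotoxicity.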

Experiment [9] is described as follows: qHTS assay to identify small molecule antagonists of the thyroid receptor (TR) signaling pathway - cell viability counter screen (AID 743064). Also: nearly all actives have a fitted effect of over 50% in size. Also: potency is read from the fitted curve at half-maximal effect. The method in brief: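 In rat pituitary GH3.TRE-Luc reporter cells co-exposed to compound and 1 nM T3 for 23.5 h, cytotoxicity was assessed with CellTiter-Fluor in the same wells, read by fluorescence.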
Experiment [10] is described as follows: qHTS assay to identify small molecule antagonists of the estrogen receptor alpha (ER-alpha) signaling pathway - cell viability counter screen (AID 743074; calls by dose curve;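 also: HEK293 cells carrying ER-alpha-UAS-bla reporter stimulated with 17beta-estradiol; nearly all actives have a fitted effect of over 45% in size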; also: potency is read from the fitted curve at half-maximal effect).
The next experiment addresses Aromatase (Homo sapiens) (UniProt P11511). The experiment is described as follows: qHTS assay to identify aromatase inhibitors (AID 743083). Also: nearly all actives have a fitted effect of over 55% in size. Also: potency is read from the fitted curve at half-maximal effect.
Experiment [11] can be described thus: qHTS assay to identify small molecule antagonists of the thyroid receptor (TR) signaling pathway (AID 743065). Also: nearly all actives have a fitted effect of over 55% in size. Also: potency is read from the fitted curve at half-maximal effect. The method in brief: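 GH3.TRE-Luc rat pituitary cells (two TREs driving luciferase) were dosed with compound, then stimulated with 1 nM T3 (final) for 23.5 h at 37 C. ONE-Glo luminescence was the read-out, with CellTiter-Fluor fluorescence as the cytotoxicity counter-screen.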

The test system of experiment [12] is thyroid hormone receptor (rat, GH3 cells). The experiment is described as follows: qHTS assay to identify small molecule agonists of the thyroid receptor (TR) signaling pathway (AID 743066; calls by dose curve; also: % is scaled to controls: 0 for no effect and ±100 for the full control effect).
A short description of experiment [13]: qHTS assay to identify small molecule antagonists of the estrogen receptor alpha (ER-alpha) signaling pathway using the BG1 cell line - cell viability counter screen (AID 743081).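 Also: compound given together with 17beta-estradiol as the ER stimulus; nearly all actives have a fitted effect of over 45% in size.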 Also: potency is read from the fitted curve at half-maximal effect.
The target of experiment [14] is Estrogen receptor (Homo sapiens) (UniProt P03372). The experiment is described as follows: qHTS assay to identify small molecule antagonists of the estrogen receptor alpha (ER-alpha) signaling pathway (AID 743069; active = well fitted curve in the direction sought with a large enough effect in the signal ratio in the repeat runs, not every such curve was filed as active; inconclusive = weak or mixed curves, or effect the other way; inactive = no such curve, though single readings can be large or run the other way; the % refers to the signal ratio; also: potency is read from the fitted curve at half-maximal effect). An outline of the steps: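 Beta-lactamase FRET fluorescence is read after 2 hr at room temperature with LiveBLAzer B/G substrate. Before that, ER-alpha-bla HEK293 cells sit 4 hr after plating, then receive compound plus 17beta-estradiol and incubate 18 hr at 37C.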

Experiment [15] shares this target. Kind of experiment: qHTS assay to identify small molecule agonists of the estrogen receptor alpha (ER-alpha) signaling pathway (AID 743075; calls by dose curve;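 also: HEK293 GripTite cells with ER-alpha and UAS-driven beta-lactamase reporter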; also: potency is read from the fitted curve at half-maximal effect; as to activation: % is scaled to controls: 0 for no effect and ±100 for the full control effect). The conditions noted are these: HEK293 ER-alpha-UAS-bla, beta-lactamase FRET ratio, 18 h; activation: at 70.1 µM (top of the series).
For experiment [16], the target named is Androgen receptor (Homo sapiens) (UniProt P10275). Kind of experiment: qHTS assay to identify small molecule agonists of the androgen receptor (AR) signaling pathway (AID 743036; active = well fitted activation curve with a large enough effect in the signal ratio in the repeat runs, with a control signal flat, not every such curve was filed as active; inconclusive = weak or mixed curves, or effect the other way; inactive = no such curve, though single readings can be large or run the other way; the % refers to the signal ratio; also: % is scaled to controls: 0 for no effect and ±100 for the full control effect). The method in brief: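 Cell-based FRET reporter assay: HEK293 line with a UAS-beta-lactamase construct, compounds added in DMSO, 16 h exposure at 37C, then 2 h substrate step at room temperature and fluorescence intensity read.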

Experiment [17] has the same target. The experiment is described as follows: qHTS assay to identify small molecule antagonists of the androgen receptor (AR) signaling pathway (AID 743035; active = well fitted inhibition curve with a large enough effect in the signal ratio in the repeat runs, not every such curve was filed as active; inconclusive = weak or mixed curves, or effect the other way; inactive = no such curve, though single readings can be large or run the other way; the % refers to the signal ratio; also: potency is read from the fitted curve at half-maximal effect). The method in brief: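 Steps: seed AR-UAS-bla GripTite HEK293 cells, incubate 4 h at 37C; pin in test compound, then add agonist R1881; incubate 16 h at 37C; add LiveBLAzer B/G FRET substrate, 2 h at room temperature; read fluorescence.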

The target of experiment [18] is Estrogen receptor (Homo sapiens) (UniProt P03372). The experiment is described as follows: qHTS assay to identify small molecule agonists of the estrogen receptor alpha (ER-alpha) signaling pathway using the BG1 cell line (AID 743079). Also: % is scaled to controls: 0 for no effect and ±100 for the full control effect; nearly all actives have a fitted effect of over 20% in size. The conditions noted are these: BG1Luc4E2 cells, ERE-luciferase agonist, 22 h; at 70.3 µM (top of the series).
Experiment [19] is described as follows: qHTS assay to identify small molecule antagonists of the estrogen receptor alpha (ER-alpha) signaling pathway using the BG1 cell line (AID 743080; calls by dose curve; also: % is scaled to controls: 0 for no effect and ±100 for the full control effect; nearly all actives have a fitted effect of over 25% in size). An outline of the steps:
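Antagonist mode: compounds in DMSO were pinned onto BG1-Luc-4E2 cells alongside 17beta-estradiol agonist, incubated 21.5 h, and ERE-driven luciferase measured with ONE-Glo. Cytotoxicity was multiplexed using CellTiter-Fluor fluorescence.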

Chain of Androgen receptor (Homo sapiens) (P10275 whole entry, looked up): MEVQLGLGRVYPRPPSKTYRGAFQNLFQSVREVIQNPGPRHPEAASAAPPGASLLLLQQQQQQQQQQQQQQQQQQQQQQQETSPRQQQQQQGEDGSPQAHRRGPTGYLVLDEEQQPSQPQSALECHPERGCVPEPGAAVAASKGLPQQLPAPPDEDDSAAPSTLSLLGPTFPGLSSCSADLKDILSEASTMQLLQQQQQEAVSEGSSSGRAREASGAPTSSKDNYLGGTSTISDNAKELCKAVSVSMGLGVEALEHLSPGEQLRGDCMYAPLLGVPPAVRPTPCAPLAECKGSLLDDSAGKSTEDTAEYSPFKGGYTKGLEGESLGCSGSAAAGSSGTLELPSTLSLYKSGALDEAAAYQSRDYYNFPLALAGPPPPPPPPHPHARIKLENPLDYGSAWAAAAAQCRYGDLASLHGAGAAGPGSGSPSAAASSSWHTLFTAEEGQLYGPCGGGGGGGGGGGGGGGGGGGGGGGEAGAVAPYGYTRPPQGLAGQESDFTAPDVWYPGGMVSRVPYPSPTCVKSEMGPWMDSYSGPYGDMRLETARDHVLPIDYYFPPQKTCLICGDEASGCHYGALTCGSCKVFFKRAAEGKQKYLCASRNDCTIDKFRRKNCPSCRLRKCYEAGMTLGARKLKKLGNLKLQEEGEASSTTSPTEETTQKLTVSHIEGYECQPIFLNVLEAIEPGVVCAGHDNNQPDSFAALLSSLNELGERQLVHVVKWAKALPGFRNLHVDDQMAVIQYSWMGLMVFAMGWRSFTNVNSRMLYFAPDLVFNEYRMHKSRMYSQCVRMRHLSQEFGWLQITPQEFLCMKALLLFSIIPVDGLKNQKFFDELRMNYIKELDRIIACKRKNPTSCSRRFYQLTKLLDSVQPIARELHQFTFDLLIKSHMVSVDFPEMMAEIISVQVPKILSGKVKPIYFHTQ
Chain of Estrogen receptor (Homo sapiens) (P03372 whole entry, looked up): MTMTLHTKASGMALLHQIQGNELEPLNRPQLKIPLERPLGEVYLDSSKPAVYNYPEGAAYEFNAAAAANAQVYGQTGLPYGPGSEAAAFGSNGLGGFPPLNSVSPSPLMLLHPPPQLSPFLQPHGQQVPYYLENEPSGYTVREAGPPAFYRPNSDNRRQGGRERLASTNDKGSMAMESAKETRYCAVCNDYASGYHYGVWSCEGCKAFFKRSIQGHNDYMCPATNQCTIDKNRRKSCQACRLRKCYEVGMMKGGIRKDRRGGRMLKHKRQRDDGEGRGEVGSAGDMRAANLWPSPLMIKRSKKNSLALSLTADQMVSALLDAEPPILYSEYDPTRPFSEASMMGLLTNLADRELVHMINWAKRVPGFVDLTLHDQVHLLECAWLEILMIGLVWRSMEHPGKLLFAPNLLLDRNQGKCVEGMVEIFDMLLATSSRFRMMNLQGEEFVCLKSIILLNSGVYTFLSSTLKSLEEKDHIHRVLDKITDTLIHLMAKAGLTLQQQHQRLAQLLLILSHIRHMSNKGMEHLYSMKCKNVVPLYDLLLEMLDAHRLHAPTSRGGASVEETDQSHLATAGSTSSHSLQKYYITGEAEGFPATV
Chain of Aromatase (Homo sapiens) (P11511 whole entry, looked up): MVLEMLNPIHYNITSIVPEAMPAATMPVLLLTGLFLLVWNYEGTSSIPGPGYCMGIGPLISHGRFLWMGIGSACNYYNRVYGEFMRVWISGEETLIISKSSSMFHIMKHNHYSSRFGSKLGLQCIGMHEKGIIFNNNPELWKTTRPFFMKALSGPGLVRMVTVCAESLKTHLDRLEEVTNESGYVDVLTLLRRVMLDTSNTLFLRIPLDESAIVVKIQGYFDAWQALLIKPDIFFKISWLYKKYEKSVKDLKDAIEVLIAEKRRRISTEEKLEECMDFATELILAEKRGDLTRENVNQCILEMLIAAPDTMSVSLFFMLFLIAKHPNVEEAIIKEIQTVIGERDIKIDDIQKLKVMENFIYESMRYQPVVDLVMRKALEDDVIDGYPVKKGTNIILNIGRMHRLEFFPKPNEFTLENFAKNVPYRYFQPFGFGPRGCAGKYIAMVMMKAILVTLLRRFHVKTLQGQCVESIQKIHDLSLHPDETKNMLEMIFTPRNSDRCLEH

Take `CCCCCCCCCCCCCCCCCC[N+](C)(C)C`: the Potency in [1] was 24.6 µM (active); in experiment [2] it was 2.74 µM (active); in [3] it was 1.37 µM (active); in experiment [4], 2.74 µM (active); in experiment [5] it was 43.8 µM (active); in experiment [7], 48.7 µM (active). Besides, the Potency in [8] is 24.4 µM (active); in experiment [9] it was 12.2 µM (active); in experiment [10], 43.8 µM (active); with Aromatase (Homo sapiens), 21.8 µM (active). The Potency result in experiment [6] is “inactive”.

For the compound `Cc1cc(O)c(C(C)(C)C)cc1Sc1cc(C(C)(C)C)c(O)cc1C`, the Potency is 10.9 µM (active) in [1]; 21.6 µM (active) in experiment [2]; 12.2 µM (active) in experiment [3]; 12.2 µM (active) in experiment [4]; 15.5 µM (active) in experiment [5]; 38.5 µM (active) in experiment [7]. The Potency in experiment [8] was 24.3 µM (active); in experiment [9], 3.43 µM (active); in [11], 2.43 µM (active); in experiment [10], 17.3 µM (active); in experiment [13], 54.4 µM (active); with Aromatase (Homo sapiens), 13.7 µM (active). Besides, the Potency entry in experiment [6] and in [12] was “inactive” each time.

As for `O=S1(=O)CC(Cl)(Cl)C(Cl)(Cl)C1`, the Potency in [1] was 9.77 µM (active); in experiment [2], 0.122 µM (active); in experiment [3], 0.172 µM (active); in experiment [4], 0.154 µM (active); in experiment [5], 4.36 µM (active); in experiment [7], 13.7 µM (active). Also, the Potency in [8] is 2.17 µM (active); in [9], 1.93 µM (active); in experiment [11] it was 1.37 µM (active); in experiment [14], 21.9 µM [inconclusive] (active); in [10], 49 µM (active); in experiment [15], 12.3 µM [inconclusive] (active). The Potency was 30.6 µM (active) in experiment [13] and 1.93 µM (active) with Aromatase (Homo sapiens). Besides, in experiment [6], the Potency entry was “inactive”.

With `CCN1/C(=C/C=C/c2sc3ccccc3[n+]2CC)Sc2ccccc21`, the Potency was 21.3 µM (active) in experiment [1]; 0.0266 µM (active) in experiment [2]; 0.0298 µM (active) in [3]; 0.0266 µM (active) in experiment [4]; 3.01 µM (active) in experiment [5]; 0.75 µM (active) in experiment [7]. Moreover, the Potency in [9] is 1.68 µM (active); in experiment [11], 0.841 µM (active); in experiment [10] it was 10.7 µM (active); in experiment [13], 9.44 µM (active); with Aromatase (Homo sapiens), 1.5 µM (active).

Take `C[C@H]1[C@H]2CC[C@H]3[C@@H]4CC=C5C[C@@H](N(C)C)CC[C@]5(C)[C@H]4CC[C@]23CN1C`: the Potency result in experiment [1], in experiment [5], in experiment [16], in experiment [6], in experiment [7] and in experiment [9] was “inactive” throughout. Further, the Potency result (in experiment [11]; in experiment [12]; in experiment [10]; with Aromatase (Homo sapiens)) was “inactive” in each case. The Potency was 15 µM (active) in experiment [2], 11.9 µM (active) in [3] and 16.8 µM (active) in [4].

On to `Oc1cc2ccccc2c2ccccc12`, for which the Potency in experiment [1] was 17.4 µM (active); in experiment [2], 1.22 µM (active); in experiment [3], 1.72 µM (active); in [4], 1.09 µM (active); in experiment [5], 9.77 µM (active); in experiment [7], 27.3 µM (active). In addition, the Potency in experiment [8] was 13.7 µM (active); in experiment [9] it was 10.9 µM (active); in experiment [11], 10.9 µM (active); in experiment [10], 11 µM (active); in [15] it was 24.5 µM [fluorescent] (active); in the experiment with Aromatase (Homo sapiens), 6.86 µM (active). Further, the Potency result in experiment [6] was “inactive”.

For `Cc1c(C)c2c(c(C)c1OC(=O)CCC(=O)O)CC[C@@](C)(CCC[C@H](C)CCC[C@H](C)CCCC(C)C)O2`, the figures for the Potency in experiment [1] and in experiment [9] were 26.8 µM (active) and 23.7 µM (active), respectively. For the same compound, the Potency entry in experiment [2], in [3], in experiment [4], in experiment [5], in experiment [7] and in experiment [11] was “inactive” throughout. For the same compound, the Potency entry (in [12]; in experiment [10]; in experiment [13]; in the experiment with Aromatase (Homo sapiens)) was “inactive” in each case.

As to `Fc1ccc([C@@H]2CCNC[C@H]2COc2ccc3c(c2)OCO3)cc1`, the Potency entry in experiment [1], in [6] and in [15] was “inactive” each time. For the same compound, the Potency in experiment [2] is 3.76 µM (active); in experiment [3] it was 7.5 µM (active); in experiment [4], 7.5 µM (active); in experiment [5] it was 8.49 µM (active); in [17], 13.4 µM (active); in experiment [7] it was 18.8 µM (active). Moreover, the Potency in [8] was 21.1 µM (active); in experiment [9], 11.9 µM (active); in experiment [11] it was 10.6 µM (active).

Turning to `CCOC(=O)O[C@H](C)OC(=O)c1ccc2c(c1)cc(C(=O)NC1CCN(C(C)C)CC1)n2Cc1cc(-c2ccc(Cl)s2)on1`, the Potency in experiment [1] was 20.4 µM (active); in [2], 6.41 µM (active); in [3], 11.4 µM (active); in [4] it was 11.4 µM (active); in experiment [5] it was 7.25 µM (active); in experiment [7], 57.1 µM (active). Also, the Potency was 5.09 µM (active) in [9], 4.54 µM (active) in experiment [11], 45.8 µM (active) in experiment [10] and 14.3 µM (active) in the experiment with Aromatase (Homo sapiens). Moreover, the Potency result in [13] was “inactive”.

As for `CCCC(c1cc(C(C)(C)C)c(O)cc1C)c1cc(C(C)(C)C)c(O)cc1C`, the Potency in experiment [1] is 11.1 µM (active); in [2] it was 12.3 µM (active); in [3] it was 12.3 µM (active); in [4] it was 12.3 µM (active); in [5], 22.1 µM (active); in experiment [7], 27.6 µM (active). In addition, the Potency in experiment [9] is 3.9 µM (active); in [11], 3.1 µM (active); in experiment [10], 19.7 µM (active); with Aromatase (Homo sapiens), 15.5 µM (active). In [12], the Potency entry is “inactive”.

With `CCCCN1CCCC[C@H]1C(=O)Nc1c(C)cccc1C`, the Potency entry in experiment [1], in experiment [2], in experiment [3], in experiment [4], in experiment [5] and in experiment [16] was “inactive” throughout. Moreover, the Potency entry in [6], in [7], in experiment [9], in experiment [11], in experiment [12] and in experiment [14] was “inactive” throughout. Moreover, the Potency result (in [10]; in experiment [15]; in [19]; in [13]; with Aromatase (Homo sapiens)) was “inactive” in each case. For the same compound, the activation in experiment [18] is -9.26%.

Regarding `Cc1cc(C2CCCCC2)n(O)c(=O)c1`, the Potency entry in experiment [1], in experiment [5], in experiment [7], in [15] and in experiment [13] was “inactive” throughout. The Potency in [2] was 1.43 µM (active); in experiment [3], 1.14 µM (active); in experiment [4] it was 2.54 µM (active); in [9], 2.54 µM (active); in experiment [11], 2.27 µM (active); in experiment [14], 2.88 µM [inhibitor] (active).
